Assay results published in PubChem BioAssay (NCI).
About 83,000 compounds went through this panel and 20% of them were active in at least one assay; those are over-represented in the sample as a whole.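 For each line, cells grew in 96-well plates with the test compound present at a single concentration for 48 hours.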 Activity calls are given as the source filed them. Rule for the calls: active = growth percent below 10; inactive = the rest.

Legend:
Test in all cases: NCI-60 one-dose screen, 48 h (100 = growth as untreated, 0 = no growth, -100 = all killed)
Conditions in all cases: 10 µM unless noted
SR leukemia = test system: SR leukemia
RPMI-8226 leukemia = test system: RPMI-8226 leukemia
OVCAR-8 ovarian = test system: OVCAR-8 ovarian
OVCAR-5 ovarian = test system: OVCAR-5 ovarian
OVCAR-4 ovarian = test system: OVCAR-4 ovarian
SK-OV-3 ovarian = test system: SK-OV-3 ovarian
IGROV1 ovarian = test system: IGROV1 ovarian
OVCAR-3 ovarian = test system: OVCAR-3 ovarian
HS 578T breast = test system: HS 578T breast
NCI/ADR-RES ovarian = test system: NCI/ADR-RES ovarian

Measured: growth

COC(=O)c1c(C(=O)OC)c2c3ccccc3c3ccccc3n2c1C(=O)C(F)(F)F
inactive: SR leukemia 81.8% | RPMI-8226 leukemia 97.6% | OVCAR-8 ovarian 99.6% | OVCAR-5 ovarian 99.2% | OVCAR-4 ovarian 94.7% | SK-OV-3 ovarian 107% | IGROV1 ovarian 82.9% | OVCAR-3 ovarian 112% | HS 578T breast 99.2% | NCI/ADR-RES ovarian 93.7%

CCOc1ccc2[nH]c(=O)c(C(c3nnnn3CC3CCCO3)N3CCN(Cc4ccccc4)CC3)cc2c1 (stereo not given)
inactive: SR leukemia 111% | RPMI-8226 leukemia 99.1% | OVCAR-8 ovarian 84.2% | OVCAR-5 ovarian 97% | OVCAR-4 ovarian 94.9% | SK-OV-3 ovarian 79.3% | IGROV1 ovarian 84.6% | OVCAR-3 ovarian 100% | HS 578T breast 20.1% | NCI/ADR-RES ovarian 90.1%

CCCCCCCCc1ccc(C(=O)Nc2ccc(C)c(OP(=O)(O)O)c2)cc1
inactive: SR leukemia 81.9% | RPMI-8226 leukemia 50.6% | OVCAR-8 ovarian 100% | OVCAR-5 ovarian 120% | OVCAR-4 ovarian 88.9% | SK-OV-3 ovarian 115% | IGROV1 ovarian 110% | OVCAR-3 ovarian 96.2% | HS 578T breast 91.6% | NCI/ADR-RES ovarian 97.5%

O=C1N/C(=N\c2nccs2)S/C1=C\c1ccc([N+](=O)[O-])cc1
inactive: SR leukemia 25.5% | OVCAR-8 ovarian 14.3% | OVCAR-5 ovarian 32.8% | OVCAR-4 ovarian 12.4% | SK-OV-3 ovarian 52.7% | IGROV1 ovarian 23.6% | OVCAR-3 ovarian 12.7% | HS 578T breast 20.8%
active: RPMI-8226 leukemia 6.29% | NCI/ADR-RES ovarian 8.78%

COc1ccc(C2=NN(C(=O)[C@H]3[C@@H](c4ccco4)c4sc(=O)[nH]c4S[C@@H]3C)C(c3ccc4ccccc4c3)C2)cc1 (stereo not given in full)
active: RPMI-8226 leukemia 8.59%
inactive: SR leukemia 24.8% | OVCAR-8 ovarian 28% | OVCAR-5 ovarian 42.9% | OVCAR-4 ovarian 49.2% | SK-OV-3 ovarian 84.6% | IGROV1 ovarian 45.6% | OVCAR-3 ovarian 31% | HS 578T breast 29.6% | NCI/ADR-RES ovarian 26.7%

COc1ccc2[nH]cc(-c3cc4nc(-c5cn(C)c6ncc(Br)cc56)cc(N)n4n3)c2c1
active: SR leukemia -16.1% | RPMI-8226 leukemia -6.2% | OVCAR-8 ovarian -55.2% | OVCAR-5 ovarian -83.6% | OVCAR-4 ovarian -36.5% | SK-OV-3 ovarian -42.6% | IGROV1 ovarian -77.3% | OVCAR-3 ovarian -67.3% | HS 578T breast -27.8% | NCI/ADR-RES ovarian -44.8%

O=C(CSc1nnc(-c2ccc(-c3nc4ccc(Cl)cc4[nH]3)cc2)o1)Nc1ccccc1
active: OVCAR-8 ovarian -44.3%
inactive: SR leukemia 10.9% | RPMI-8226 leukemia 45.6% | OVCAR-5 ovarian 49.9% | OVCAR-4 ovarian 37.9% | SK-OV-3 ovarian 66.3% | IGROV1 ovarian 70.8% | OVCAR-3 ovarian 43.4% | HS 578T breast 40.6% | NCI/ADR-RES ovarian 31.7%

COc1ccc2c(c1)C(Sc1ccc(Cl)cc1)c1c(nc(N)c(C#N)c1N)O2 (stereo not given)
active: SR leukemia -3.94%
inactive: RPMI-8226 leukemia 29.4% | OVCAR-8 ovarian 73.6% | OVCAR-5 ovarian 108% | OVCAR-4 ovarian 73.5% | SK-OV-3 ovarian 107% | IGROV1 ovarian 25.9% | OVCAR-3 ovarian 93.2% | HS 578T breast 45.8% | NCI/ADR-RES ovarian 73.6%

Cc1cccc(/C=C/c2ccc(NC(=S)NCCCCN(C)C)cc2)c1
active: SR leukemia -17.4% | RPMI-8226 leukemia -26.1% | OVCAR-8 ovarian -62.3% | OVCAR-5 ovarian -94.2% | OVCAR-4 ovarian -93.7% | SK-OV-3 ovarian -65.9% | IGROV1 ovarian -91% | OVCAR-3 ovarian -55.4% | HS 578T breast -54% | NCI/ADR-RES ovarian -95.1%

Nc1nn2c(-c3cc4cc(Br)ccc4oc3=O)ccnc2c1N=Nc1ccccc1
inactive: RPMI-8226 leukemia 75.2% | OVCAR-5 ovarian 16.8% | IGROV1 ovarian 13.1% | OVCAR-3 ovarian 27.1%
active: SR leukemia 1.69% | OVCAR-8 ovarian -14.9% | OVCAR-4 ovarian -5.33% | SK-OV-3 ovarian -6.82% | HS 578T breast -20.7% | NCI/ADR-RES ovarian -16.7%

Cc1ccc(C2CC(c3ccc(S(=O)(=O)NCCNc4nc(N(C)C)nc(N5CCOCC5)n4)cc3)=Nc3c(N)nc(N)nc3N2)cc1 (stereo not given)
active: SR leukemia 1.45%
inactive: RPMI-8226 leukemia 23.4% | OVCAR-8 ovarian 56.3% | OVCAR-5 ovarian 90% | OVCAR-4 ovarian 55.7% | SK-OV-3 ovarian 77.2% | IGROV1 ovarian 50.2% | OVCAR-3 ovarian 64.9% | HS 578T breast 47.8% | NCI/ADR-RES ovarian 89.3%

Cc1ccc(N=Nc2c(N)nn3c(-c4cc5cc(Br)ccc5oc4=O)ccnc23)cc1
inactive: SR leukemia 50.2% | RPMI-8226 leukemia 93.5% | OVCAR-8 ovarian 54% | OVCAR-5 ovarian 54.8% | OVCAR-4 ovarian 102% | SK-OV-3 ovarian 98.6% | IGROV1 ovarian 45.2% | OVCAR-3 ovarian 108% | HS 578T breast 69.4% | NCI/ADR-RES ovarian 29%

COc1c(F)ccc(C(=O)Nc2ccc3nc(NC(=O)C4CCCN(S(=O)(=O)c5ccc(C(C)(C)C)cc5)C4)sc3c2)c1F (stereo not given)
inactive: SR leukemia 17.3% | RPMI-8226 leukemia 44.3% | OVCAR-8 ovarian 84.9% | OVCAR-5 ovarian 81.3% | OVCAR-4 ovarian 54% | SK-OV-3 ovarian 80.8% | IGROV1 ovarian 55.5% | OVCAR-3 ovarian 83.9% | HS 578T breast 58.2% | NCI/ADR-RES ovarian 67.6%

CCN1CCN(Cc2ccc(C(=O)Nc3cccc(Nc4ccc5c(OC)cccc5n4)c3)cc2C(F)(F)F)CC1
active: SR leukemia -35.1% | RPMI-8226 leukemia -34.8% | OVCAR-8 ovarian -66.1% | OVCAR-5 ovarian -91.9% | OVCAR-4 ovarian -53.1% | SK-OV-3 ovarian -8.33% | IGROV1 ovarian -83.6% | OVCAR-3 ovarian 4.54% | HS 578T breast -16.4% | NCI/ADR-RES ovarian -81%

c1ccc(CSc2nnc(-c3ccc4nc(-c5ccccc5)[nH]c4c3)o2)cc1
active: OVCAR-8 ovarian -23.2% | OVCAR-4 ovarian -43.7% | HS 578T breast -1.88% | NCI/ADR-RES ovarian -40.3%
inactive: SR leukemia 63.6% | RPMI-8226 leukemia 36.7% | OVCAR-5 ovarian 75.3% | SK-OV-3 ovarian 87% | IGROV1 ovarian 63.6% | OVCAR-3 ovarian 27.4%

COc1ccc(-c2cc(C)nc3[nH]c(=O)sc23)cc1
inactive: SR leukemia 75.5% | RPMI-8226 leukemia 69.4% | OVCAR-8 ovarian 63.5% | OVCAR-5 ovarian 80.4% | SK-OV-3 ovarian 55.9% | IGROV1 ovarian 62.5% | OVCAR-3 ovarian 67.1% | HS 578T breast 48.2% | NCI/ADR-RES ovarian 62.4%
active: OVCAR-4 ovarian 2.45%

CN(C)c1nc(NCCNS(=O)(=O)c2ccc(C(=O)/C=C/c3ccc(C(F)(F)F)cc3)cc2)nc(N2CCOCC2)n1
inactive: OVCAR-4 ovarian 56.5% | SK-OV-3 ovarian 76.2% | HS 578T breast 67.8%
active: SR leukemia -23% | RPMI-8226 leukemia -44.2% | OVCAR-8 ovarian 1.73% | OVCAR-5 ovarian 5.43% | IGROV1 ovarian -93.9% | OVCAR-3 ovarian -43% | NCI/ADR-RES ovarian -31.5%

Cc1ccc(O)cc1Nc1nc(SCCN2CCOCC2)nc2c1cnn2CC(Cl)c1ccc(Br)cc1 (stereo not given)
active: SR leukemia -29.4% | IGROV1 ovarian -1.66% | HS 578T breast -25.8% | NCI/ADR-RES ovarian 7.37%
inactive: RPMI-8226 leukemia 16.8% | OVCAR-8 ovarian 20.7% | OVCAR-5 ovarian 18.8% | OVCAR-4 ovarian 32.3% | SK-OV-3 ovarian 43.9% | OVCAR-3 ovarian 26.5%

C/C(=N\Nc1ccc(S(N)(=O)=O)cc1)c1cnn(-c2cc(=O)[nH]c3ccc(Br)cc23)c1C
inactive: RPMI-8226 leukemia 74.3% | OVCAR-8 ovarian 80.5% | OVCAR-5 ovarian 81.4% | OVCAR-4 ovarian 67.7% | SK-OV-3 ovarian 69.2% | IGROV1 ovarian 56.9% | OVCAR-3 ovarian 56.2% | HS 578T breast 28.4% | NCI/ADR-RES ovarian 90.1%
active: SR leukemia 4.11%

COc1cc(C2C(C(=O)OCc3ccccc3)=C(C)Nc3nc4ccccc4n32)cc(OC)c1OC (stereo not given)
active: OVCAR-4 ovarian 1.46% | NCI/ADR-RES ovarian 6.58%
inactive: SR leukemia 11.3% | RPMI-8226 leukemia 48.8% | OVCAR-8 ovarian 13.5% | OVCAR-5 ovarian 45.5% | SK-OV-3 ovarian 25.6% | IGROV1 ovarian 44.1% | OVCAR-3 ovarian 12.1% | HS 578T breast 14%

COc1cccc(-c2ccc(/C=N/NC(=O)c3[nH]c4ccc(Br)cc4c3-c3ccccc3)s2)c1
inactive: OVCAR-4 ovarian 31.7% | SK-OV-3 ovarian 22.1% | HS 578T breast 17.8%
active: SR leukemia 6.57% | RPMI-8226 leukemia -22.9% | OVCAR-8 ovarian 0.0466% | OVCAR-5 ovarian -5.23% | IGROV1 ovarian 8.09% | OVCAR-3 ovarian -40.5% | NCI/ADR-RES ovarian -50.1%

C[C@H](NC(=O)c1ccc2c(-c3ccc(C(F)(F)F)cc3)cccc2c1)c1ccccn1
inactive: SR leukemia 33.3% | RPMI-8226 leukemia 21.4% | OVCAR-8 ovarian 44.7% | OVCAR-5 ovarian 75.2% | OVCAR-4 ovarian 42% | SK-OV-3 ovarian 64% | IGROV1 ovarian 55.8% | OVCAR-3 ovarian 45.6% | HS 578T breast 53.2% | NCI/ADR-RES ovarian 32.5%
